Sampled rows, rich in hits. Any-hit rate of the full collection: about 17%.
ClpP mod: qHTS Assay for Activators of ClpP; ATP-dependent Clp protease proteolytic subunit (Bacillus subtilis (strain 168)), P80244; purified B. subtilis ClpP, FRET peptide cleavage, 20 min; Potency, µM (highest dose often 57.5 µM); 1.9% of 340,000 active; AID 651965, 2013; active means well fitted falling curve with a large enough effect; inconclusive means small, poorly fitted or top-dose-only effect; inactive means no such curve, though single readings can be large or run the other way; further: the source files actives as falling curves though it sought activators and does not explain the sign; nearly all actives have a fitted effect of over 65% in size
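Purified B. subtilis ClpP, 10 microg/mL final in Tris/HCl pH8 with KCl, BSA, glycerol and Tween-20, cleaved an Abz/nitrotyrosine-quenched decapeptide. Fluorescence (ex 320, em 430) was read at 0 and 20 min at room temperature. Delta was normalized to 5.8 microM ADEP and DMSO/no-enzyme controls.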
DT40 TDP1 CPT: growth inhibition of DT40 Tdp1-/-;hTDP1 cells with camptothecin (screen for TDP1 inhibitors); chicken DT40 Tdp1-/-;hTDP1 cells + 20 nM CPT, ATP luminescence, 48 h; Potency, µM (highest dose often 46.2 µM), actives largely listed as inhibitors; AID 686979; 12% of 420,000 active; further: nearly all actives have a fitted effect of over 55% in size
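Cell growth measured by CellTiter-Glo luminescence after a minimum 48 h, 37 C compound exposure with 20 nM CPT in Tdp1-knockout DT40 cells stably expressing hTDP1, seeded 400/well; qHTS titration format.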
TDP1 block: inhibitors of human tyrosyl-DNA phosphodiesterase TDP1; Q9NUW8; recombinant TDP1, AlphaScreen DNA substrate cleavage; Potency, µM (titrated, usually from 130 µM), usual class: inhibitors; 0.28% of 350,000 active; AID 485290; further: nearly all actives have a fitted effect of over 40% in size
Target sequence (Q9NUW8 whole entry, looked up): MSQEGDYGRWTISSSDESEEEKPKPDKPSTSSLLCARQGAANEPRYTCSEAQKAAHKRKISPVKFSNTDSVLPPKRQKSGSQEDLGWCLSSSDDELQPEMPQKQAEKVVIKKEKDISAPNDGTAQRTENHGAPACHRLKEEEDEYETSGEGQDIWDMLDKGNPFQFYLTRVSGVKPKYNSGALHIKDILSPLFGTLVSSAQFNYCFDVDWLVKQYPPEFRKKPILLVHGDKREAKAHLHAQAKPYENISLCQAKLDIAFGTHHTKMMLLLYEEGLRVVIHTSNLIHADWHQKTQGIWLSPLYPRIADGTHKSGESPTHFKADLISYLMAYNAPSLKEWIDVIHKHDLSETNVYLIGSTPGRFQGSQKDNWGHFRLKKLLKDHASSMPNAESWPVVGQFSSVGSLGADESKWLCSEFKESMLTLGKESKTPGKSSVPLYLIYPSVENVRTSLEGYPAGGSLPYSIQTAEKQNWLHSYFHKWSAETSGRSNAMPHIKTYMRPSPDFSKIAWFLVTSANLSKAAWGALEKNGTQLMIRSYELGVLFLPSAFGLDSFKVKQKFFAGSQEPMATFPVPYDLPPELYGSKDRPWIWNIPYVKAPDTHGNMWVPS
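Steps: enzyme plus compound, 15 min RT; add biotin/phosphotyrosine-FITC oligonucleotide (15 nM final), react 5 min; add donor/acceptor beads (10 ug/ml final), 10 min; read AlphaScreen. Tdp1 at 1 nM final.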
DT40 TDP1 no CPT: qHTS for Inhibitors of human tyrosyl-DNA phosphodiesterase 1 (TDP1): qHTS in cells in absence of CPT; DT40 Tdp1-/- hTDP1 cells, no CPT, ATP luminescence, 48 h; Potency, µM (highest dose often 46.2 µM), usual class: inhibitors; AID 686978, 2013; 15% of 420,000 active; further: nearly all actives have a fitted effect of over 55% in size
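Readout: luminescence from CellTiter-Glo after 30 min in the dark at RT. Cells: DT40 Tdp1-/- with stable hTDP1, 400/well. Exposure: compounds alone, ≥48 hr, 37 °C.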
Each line names hits and unclear results; the compound was inactive in the other large screens. Unless noted, the call rests on the fitted dose curve; in most records, active means well fitted curve in the direction sought with a large enough effect; inconclusive means small, poorly fitted or top-dose-only effect, or another doubt; inactive means no such curve, though single readings can be large; an effect the other way counts as inactive or inconclusive.

CC(C)NC(=S)NC(=O)c1ccc(-c2ccccc2)cc1	DT40 TDP1 CPT 23µM, DT40 TDP1 no CPT 16µM
CCOC(=O)c1cc2c(=O)n3ccccc3nc2n(Cc2ccco2)c1=NC(=O)c1cccc(C)c1	DT40 TDP1 CPT 23µM, DT40 TDP1 no CPT inconclusive
O=C(CCCCC(=O)OCC1CCCO1)OCC1CCCO1 (centres undefined)	none (no result: ClpP mod, TDP1 block)
Cc1cc(=O)oc2cc(OCC(=O)OCC(=O)Nc3ccc(C(N)=O)cc3)ccc12	DT40 TDP1 CPT inconclusive (no result: ClpP mod)
Oc1ccc(C[C@@H](CN2CCCC2CN2C(=S)NC[C@@H]2Cc2ccccc2)N2C[C@H](Cc3ccccc3)N(CC3CCCCCC3)C2=S)cc1 (some centres undefined)	DT40 TDP1 CPT inconclusive, DT40 TDP1 no CPT inconclusive (no result: TDP1 block)
Cc1ccc(C)c(S(=O)(=O)NCC(c2ccco2)S(=O)(=O)c2ccc(F)cc2)c1 (centres undefined)	DT40 TDP1 CPT 1.3µM, DT40 TDP1 no CPT 1.16µM
CN(C)CCCN1c2ccccc2C(C)(C)c2ccccc21	DT40 TDP1 CPT inconclusive, DT40 TDP1 no CPT inconclusive (no result: ClpP mod)
CCCN1C(=O)/C(=C/c2ccc(C)s2)NC1=S	DT40 TDP1 CPT 25.9µM
COC(=O)/C=C/C(=O)Nc1ccc(O)c(Cl)c1	DT40 TDP1 CPT inconclusive, DT40 TDP1 no CPT inconclusive
COc1ccc(NS(=O)(=O)c2ccc3c(c2)CC(C)N3C(C)=O)c(OC)c1 (centres undefined)	DT40 TDP1 CPT 18.4µM, DT40 TDP1 no CPT 20.6µM
CC(=O)OC1C=C[C@]2(C)C(CC(OC(C)=O)[C@@]3(C)C4=CC(=O)OC(c5ccoc5)[C@]4(C)CCC23)C1(C)C (some centres undefined)	DT40 TDP1 CPT inconclusive, DT40 TDP1 no CPT 21µM (no result: ClpP mod)
CCN1CCCC1CNC(=O)c1cnn(-c2nccc(-c3ccc(C)o3)n2)c1C1CC1 (centres undefined)	none (no result: ClpP mod, TDP1 block)
CCS(=O)(=O)c1ccc2oc(SCC(=O)NC(C)C3CC4CCC3C4)nc2c1 (centres undefined)	DT40 TDP1 CPT inconclusive, DT40 TDP1 no CPT 16µM
COc1ccc(C(O)c2ncc(-c3cccc(C(F)(F)F)c3)[nH]2)cc1F (centres undefined)	DT40 TDP1 CPT 16.4µM, DT40 TDP1 no CPT inconclusive (no result: TDP1 block)
CC(=O)c1ccc(NC(=O)c2cn(C)c(=O)c3ccccc23)cc1	ClpP mod inconclusive, DT40 TDP1 CPT inconclusive, DT40 TDP1 no CPT inconclusive
COC(=O)C1=C(C)N(Cc2ccco2)C(=O)/C1=C\c1ccc([N+](=O)[O-])cc1	DT40 TDP1 CPT 16µM, DT40 TDP1 no CPT inconclusive
CCOc1ccccc1NCc1nnc2n1CCCCC2	none
Cn1nc(C(C)(C)C)cc1C(=O)NCc1ccc2c(c1)OCO2	DT40 TDP1 CPT 4.61µM, DT40 TDP1 no CPT 1.84µM
CC(=O)c1ccc(NC(=O)c2ccc(COc3ccccc3[N+](=O)[O-])o2)cc1	DT40 TDP1 CPT inconclusive, DT40 TDP1 no CPT inconclusive
COc1ccc(NC(=O)C2CCCN(S(=O)(=O)c3ccc(Br)s3)C2)cc1 (centres undefined)	DT40 TDP1 CPT inconclusive, DT40 TDP1 no CPT inconclusive
Cc1[nH][nH]c(=O)c1C(c1ccc(Cl)cc1)c1c(C)[nH][nH]c1=O	none (no result: ClpP mod)
c1ccc(C[n+]2cccc3c4ccccc4ccc32)cc1	DT40 TDP1 CPT 3.66µM, DT40 TDP1 no CPT 3.66µM
Cc1ccc(C)c(S(=O)(=O)N2CCN(C(=O)CNC(=O)c3ccc4ccccc4c3)CC2)c1	DT40 TDP1 CPT inconclusive, DT40 TDP1 no CPT 16µM
CCOC(=O)Cc1cc(=O)[nH]c(Nc2nc3ccccc3o2)n1	DT40 TDP1 CPT inconclusive, DT40 TDP1 no CPT inconclusive
COc1ccc(C(O)c2nc(-c3cnn(C)c3)cs2)cc1 (centres undefined)	DT40 TDP1 CPT inconclusive, DT40 TDP1 no CPT inconclusive (no result: TDP1 block)
CS(=O)(=O)Nc1ccccc1-c1cccc2nccn12	none (no result: TDP1 block)
COc1cc(OC)c2c(c1)OC1Cc3cc(OC)c(OC)cc3C2O1 (centres undefined)	none (no result: ClpP mod, DT40 TDP1 CPT, DT40 TDP1 no CPT)
O=C(N/N=C/c1ccc([N+](=O)[O-])s1)c1ccccc1	DT40 TDP1 CPT 4.6µM, DT40 TDP1 no CPT 4.1µM (no result: ClpP mod)
COC(=O)c1ccc(C(NC(=O)OCc2ccccc2)/C(C)=C/[C@@H](C)C(=O)NCc2cccnc2)cc1 (some centres undefined)	none (no result: ClpP mod, DT40 TDP1 CPT, DT40 TDP1 no CPT)
O=C(Nc1ccccc1F)c1c[nH]c(=O)[nH]c1=O	none (no result: ClpP mod)
CC(C)NC(=S)Nc1ccc2nc3n(c(=O)c2c1)CCCCC3	none
CC1(C(=O)NCc2ccc(C(F)(F)F)cc2)CCN1Cc1cc2ccccc2o1 (centres undefined)	DT40 TDP1 CPT 20.6µM, DT40 TDP1 no CPT 18.4µM (no result: TDP1 block)
COc1ccc(CCNC(=O)COc2ccc(-c3ccccc3)cc2)cc1OC	none
CCc1ccccc1NC(=O)CSc1nc(-c2cccc(Cl)c2)nc2c1Cc1c(CO)cnc(C)c1O2	none
Cn1c(=O)[nH]c(=O)c2c1nc(NCCO)n2CCOc1ccccc1	DT40 TDP1 CPT inconclusive (no result: TDP1 block)
O=C(Nc1cccn(Cc2ccc(F)cc2)c1=O)NC1CCCCC1	ClpP mod 18µM
O=C1C=C(c2cc3ccccc3s2)C[C@@H](c2ccc(Cl)cc2)C1	DT40 TDP1 CPT 9.2µM, DT40 TDP1 no CPT inconclusive
COc1ccc(S(=O)(=O)n2ccc(C(C)Oc3ccc(-c4ccccc4)c(F)c3)n2)cc1 (centres undefined)	DT40 TDP1 CPT 26µM, DT40 TDP1 no CPT 18µM
CC(=O)c1ccc(N2CCN(C(=S)Nc3cccc(F)c3)CC2)cc1	DT40 TDP1 CPT inconclusive, DT40 TDP1 no CPT 15µM
CC(C)c1ccc(NC(=O)C2CCN(S(=O)(=O)c3cccc4nsnc34)CC2)cc1	DT40 TDP1 CPT inconclusive, DT40 TDP1 no CPT inconclusive
Cc1cccc(C(=O)NCC(=O)N2CCN(S(=O)(=O)c3cc(C)ccc3C)CC2)c1	DT40 TDP1 CPT inconclusive, DT40 TDP1 no CPT inconclusive (no result: TDP1 block)
COc1ccc(-c2cc(-c3ccccc3)c(C#N)c(SCC(=O)O)n2)cc1	DT40 TDP1 no CPT inconclusive (no result: ClpP mod, TDP1 block)
COc1ccc(C(=O)C23CC4CC(C2)CC(C(=O)c2ccc(OC)cc2)(C4)C3)cc1	DT40 TDP1 CPT inconclusive, DT40 TDP1 no CPT 16µM

Screening results deposited in PubChem BioAssay by National Center for Advancing Translational Sciences (NCATS).
